Screens (PubChem)
Only some compounds are listed: those with a hit (about 3.1% of all), similar ones and a draw of the others.
miR-122 sensor: inhibitors of miR-122 in Huh7 cells; Huh7 miR-122 Renilla luciferase sensor, 48 h; neutral wells = 0, positive control = 100; activation (reporter increase), % at 12.5 µM; actives 0.3% (n = 340,000); AID 602342;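 active = mean replicate activation score at least 90 and every replicate individually at or above 90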;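 also: higher luciferase means less miR-122 activity so hits act as miR-122 inhibitors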
HIV Env fusion: HIV envelope-mediated fusion inhibition. HeLa-JRFL Env/CEM21 cell fusion, luciferase. inhibition, % at 12.3 µM. actives 1.1% (n = 360,000);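 active = mean replicate inhibition score of at least 50 and every replicate individually at or above 50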;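 also: 0% = plate neutral controls and 100% = maraviroc near 300 nM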
EWS-Fli block: inhibitors of EWS/Fli oncoprotein transcriptional activity. actives 0.67% (n = 350,000). AID 651661. A673 NR0B1-luciferase reporter, viability-normalised. inhibition, % at 12.6 µM;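 active = mean inhibition of at least 50% after viability correction, with every replicate also passing that limit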;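 also: firefly luciferase signal divided by Alamar Blue viability fluorescence both relative to DMSO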
PAX8 reporter: inhibitors of PAX8 transcriptional activity in RMG-I cells; inhibition, % at 12.6 µM; AID 652154; RMG-I TPO-luciferase reporter, SteadyGlo, 24 h; actives 1.2% (n = 360,000);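 active = mean replicate inhibition at least 60% with every replicate also reaching 60%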;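 also: luciferase light reporting Pax8 driven TPO promoter activity; plate controls were median of neutral control wells for no effect and mitoxantrone controls for full effect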
INS-1E GSIS act: primary screen for activators of insulin secretion dependent on glucose, INS-1E cells, GLuc reporter luminescence; INS-1E GLuc reporter insulin secretion, 2-3 h; activation, % at 16.6 µM; actives 0.61% (n = 370,000);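 active = lowest replicate activation of at least 40%, so every replicate reaches that level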;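 also: 0% = median of neutral control wells and 100% = median of IBMX positive control wells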
Statin myotox sup: suppressors of simvastatin-induced myotoxicity in C2C12 myotubes. ATP luminescence, 48 h; scaled: DMSO 0, geranylgeraniol control 100. rescue of ATP level, % at 7.49 µM. actives 0.78% (n = 330,000). AID 602340;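 active = mean ATP rescue above about 67%, or every replicate alone reaching that limit, limit read from the data, passing the limit was not always enough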;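 also: myotubes were challenged with 10 µM simvastatin during compound exposure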
* = called active by the depositor; ? = inconclusive; nt = not tested or not shown; ! = repeats disagree; [ ] = remark or other dose.

SMILES | miR-122 sensor | HIV Env fusion | EWS-Fli block | PAX8 reporter | INS-1E GSIS act | Statin myotox sup
C[C@@H]1CN([C@@H](C)CO)C(=O)c2cc(C#CCc3ccccc3)cnc2O[C@H]1CN(C)Cc1cccc(F)c1 | -1[16.7 µM] | nt | 11 | nt | -34 | -5
CS(=O)(=O)Nc1ccc2c(c1)[C@@H]1C[C@H](CC(=O)NC3CCCCC3)O[C@@H](CO)[C@@H]1O2 | 1[16.7 µM] | -17[16.7 µM] | 2 | -1 | -10 | 4
C[C@@H]1CCCCO[C@@H](CN(C)Cc2ccc(C(=O)O)cc2)[C@@H](C)CN([C@H](C)CO)C(=O)c2cc(NC(=O)Nc3ccccc3)ccc2O1 | 13[16.7 µM] | -22[16.7 µM] | -3 | -7 | 13 | nt
Cc1ccc(S(=O)(=O)N(C)C[C@@H]2Oc3ccc(NC(=O)CCCCCC(=O)Nc4ccccc4N)cc3CC(=O)N([C@H](C)CO)C[C@H]2C)cc1 | 7[16.7 µM] | 3[16.7 µM] | 5 | -41 | 5 | -2
C[C@H](CO)N1C[C@H](C)[C@@H](CN(C)Cc2ccc(C(F)(F)F)cc2)OCCCC[C@H](C)Oc2ccc(NC(=O)Cc3ccccc3)cc2C1=O | 7[16.7 µM] | 40[16.7 µM] | 7 | 80* | -1 | 26
C[C@H](CO)N1C[C@H](C)[C@@H](CN(C)Cc2ccc(C(F)(F)F)cc2)Oc2c(NC(=O)Nc3ccc(F)cc3)cccc2C1=O | 85[16.7 µM] | nt | 10 | 7 | -25 | -2
Cc1ccc(C)c(NS(=O)(=O)c2cc(C(=O)NCc3ccccn3)ccc2Cl)c1 | 75 | -13 | nt | nt | -1 | 1
Cc1cccc(Cn2c(Cc3ccccc3)nc3ccccc32)c1 | -5 | nt | 11 | 69* | 15 | 0
C[C@H]1CN([C@@H](C)CO)C(=O)c2cc(NC(=O)c3ccncc3)ccc2O[C@H]1CN(C)S(=O)(=O)c1ccccc1 | 5[16.7 µM] | nt | 4 | -10 | 19 | 12
C=CCn1c(SCC(=O)NC2CCCC2)nc2scc(-c3ccco3)c2c1=O | -6 | nt | nt | nt | nt | 116*
C[C@H](CO)N1C[C@H](C)[C@@H](CN(C)S(=O)(=O)c2ccccc2)OCCCC[C@H](C)Oc2ccc(NS(=O)(=O)c3ccc(Cl)cc3)cc2C1=O | 2[16.7 µM] | -13[16.7 µM] | -3 | 86* | -18 | nt
C[C@H]1CN([C@@H](C)CO)C(=O)Cc2cc(NC(=O)CCCCCC(=O)Nc3ccccc3N)ccc2O[C@H]1CN(C)Cc1ccccc1 | 7[16.7 µM] | -52[16.7 µM] | -48 | 45 | 4 | 73*
Cc1ccc(-c2csc3nnc(SCC(=O)Nc4cccc(C)n4)n23)cc1 | -5 | 107* | nt | nt | 4 | 27
COc1cccc(S(=O)(=O)Nc2ccc3c(c2)[C@@H]2C[C@@H](CC(=O)NCc4ccccc4F)O[C@H](CO)[C@@H]2O3)c1 | 10[16.7 µM] | 7[16.7 µM] | -3 | -18 | -1 | 2
COc1ccc(Br)cc1C(=O)NC(=S)Nc1ccc2[nH]c(=O)[nH]c2c1 | -3 | -1 | -7 | -8 | 5 | -4
C[C@H]1CCCCO[C@@H](CN(C)S(=O)(=O)c2ccccc2)[C@@H](C)CN([C@@H](C)CO)C(=O)c2cc(NC(=O)Nc3ccc(C(F)(F)F)cc3)ccc2O1 | -7[16.7 µM] | 16[16.7 µM] | 1 | 76* | 29 | nt
CCC1C/C(=C\c2cccnc2)C(=O)/C(=C/c2cccnc2)C1 (configuration not stated) | nt | ? | 54* | 89* | nt | nt
COc1ccc(CN(C)C[C@@H]2Oc3ccc(NS(=O)(=O)c4ccc(C)cc4)cc3CC(=O)N([C@H](C)CO)C[C@H]2C)cc1 | 3[16.7 µM] | nt | -5 | -9 | -10 | ?
Nn1c(-c2ccccc2)cc(-c2ccccc2)cc1=O | 4 | -3 | 6 | 4 | 67* | 10
O=C(N1CCOCC1)[C@@]1(Cc2ccccc2)N=C(c2ccc(OCCCO)cc2)O[C@H]1c1ccccc1 | nt | 24[16.7 µM] | 13 | 2 | nt | nt
C[C@@H]1C=C(C(=O)N2CCCCCCC2)O[C@H](OCc2ccc(CO)cc2)C1 | nt | 19[16.7 µM] | -7 | -11 | nt | nt
CN(C)CC(=O)Nc1ccc2c(c1)[C@H]1C[C@H](CC(=O)NCc3ccccc3F)O[C@H](CO)[C@H]1O2 | -1[16.7 µM] | 1[16.7 µM] | -2 | -9 | 4 | -2
CN(C[C@@H](Cc1cccc2ccccc12)N(C[C@H](Cc1ccccc1)N(CCc1ccccc1)N=O)N=O)N=O | nt | 26 | 10 | 24 | nt | 0
COc1ccccc1/C=C1\SC(=S)N(CC(=O)Nc2nnc(C)s2)C1=O | nt | 50 | 60* | 0 | 12 | nt
COc1cccc(/C=C2\SC(=S)N(CCCC(=O)N3CCCCC3CCO)C2=O)c1 (configuration not stated) | 1 | 16 | ? | 67* | -28 | 28
SMILES | miR-122 sensor | HIV Env fusion | EWS-Fli block | PAX8 reporter | INS-1E GSIS act | Statin myotox sup
COC(=O)c1nc2cc(C)ccn2c1F | -2 | -3 | 4 | -7 | 5 | -7
COc1cccc(CN2[C@@H](CO)[C@H](c3ccccc3)C23CN(C(=O)C2CCCC2)C3)c1 | nt | -3[16.7 µM] | 16 | -7 | -12 | nt
Cc1ccc(C2=NOC3(CC(=O)N(c4ccc(C)cc4)C3=O)C2)cc1 (configuration not stated) | nt | 3 | 4 | 4 | 1 | nt
CCN1C(=O)CCN(C2CCCC2)c2nc(Nc3ccc(C(=O)NC4CCN(C)CC4)cc3OC)ncc21 | 6 | -58 | 62* | -106 | -1 | -9
C[C@@H]1CCCCO[C@H](CN(C)Cc2ccc(C(F)(F)F)cc2)[C@H](C)CN([C@@H](C)CO)C(=O)c2cc(NC(=O)Cc3ccccc3)ccc2O1 | -3 | -98 | 14 | 65*! | -9 | 2
N#Cc1c(N)nc(SCc2ccccn2)c(C#N)c1-c1cccs1 | -9 | 56* | nt | nt | -16 | nt
CC(C)(C)C(=O)Cn1c(=O)n(CC2CCCO2)c(=O)c2ccccc21 (configuration not stated) | -7 | nt | nt | nt | 3 | nt
C[C@H]1CN([C@@H](C)CO)C(=O)c2cccc(NC(=O)C3CCCCC3)c2O[C@@H]1CN(C)S(=O)(=O)c1ccc(Cl)cc1 | 9[16.7 µM] | 0[16.7 µM] | 10 | 7 | -13 | 119*
CN(C)/C=N/C1=C(C#N)C(c2cccs2)c2ccc3ccccc3c2O1 (configuration not stated) | nt | -63 | 54* | -4 | 0 | nt
CC(C)NC(=O)N(C)C[C@H]1Oc2c(NS(=O)(=O)c3ccc(Cl)cc3)cccc2C(=O)N([C@H](C)CO)C[C@@H]1C | 21[16.7 µM] | 2[16.7 µM] | -16 | 7 | 10 | -1
O=C(N[C@H]1CC[C@@H](CCn2cc(C3(O)CCCC3)nn2)O[C@@H]1CO)C1CCC1 | nt | 3[16.7 µM] | -9 | 14 | 7 | 7
C[C@H]1CN([C@@H](C)CO)C(=O)c2cc(C#CCc3ccccc3)cnc2O[C@@H]1CN(C)C(=O)C1CC1 | 3[16.7 µM] | -2[16.7 µM] | -2 | nt | 72* | -37
COc1ccccc1S(=O)(=O)n1cc(Cc2ccccc2)c(N)n1 | 10 | 79* | nt | nt | nt | -8
C[C@@H]1CCCCO[C@H](CN(C)Cc2ccc3c(c2)OCO3)[C@H](C)CN([C@H](C)CO)C(=O)c2cc(NC(=O)Nc3ccc(F)cc3)ccc2O1 | -4[16.7 µM] | -10[16.7 µM] | 3 | 66* | -16 | -292
C[C@@H]1CN([C@H](C)CO)C(=O)c2cc(NS(=O)(=O)c3ccc(Cl)cc3)ccc2O[C@@H](C)CCCCO[C@H]1CN(C)C(=O)C1CCCCC1 | -3[16.7 µM] | -74[16.7 µM] | 8 | 85* | -21 | nt
COc1ccc(S(=O)(=O)N2CCCCC2)cc1NC(=O)CSc1ncccn1 | nt | 23 | 11 | 10 | 8 | 2
O=C(COc1cccc(Oc2ccccc2)c1)Nc1ncccn1 | -2 | nt | nt | nt | nt | 107*
O=C(NCc1nc2ccccc2[nH]1)C1=C[C@@H](c2ccc(Br)cc2)C[C@@H](OCc2ccc(CO)cc2)O1 | 6 | -11 | 15 | 85*! | 1 | -3
